Source: PubChem BioAssay AID652040 (Broad Institute, 2013)
Results with a measured potency or affinity are listed apart. A number with no mark means an inactive call.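 Rule for the calls: active = falling luciferase signal whose fitted half-maximal concentration is at most twice the top tested dose; inconclusive = flat inhibition between 30 and 70% or a poor curve fit; inactive = the rest.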

Assay: off-target signal loss in HeLa-CEM21 co-culture – HeLa F-luc CTL cells, cherry-picked, counter-screen for HIV-1 Env fusion inhibitor project, dose response (AID 652040);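 note: 0% = median of neutral control wells and -100% = doxycycline 40 µg/mL wells; more negative values mean stronger loss of luciferase signal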
Settings: HeLa-F-luc CTL cells with CEM21, firefly luciferase counterscreen; series mostly up to 35 µM; activity change, negative = inhibition: at the top concentration

Compound | activity change, negative = inhibition
Cc1ccccc1-n1c(=O)c2ccccc2n2cnnc12 | 7.81%
COc1ccc(/C=C/c2nc(S(=O)(=O)c3ccccc3)c(NCCCN(C)C)o2)cc1OC | 15.6% [at 16 µM]
N#Cc1c(NCc2ccccc2)ccnc1NCc1cccnc1 | -7.24%
COc1ccc(-c2cc(C3CCN(c4cc(Cl)nc(N)n4)CC3)[nH]n2)cc1 | 4.58%
Cc1cc(N2CCN(c3nc4ccccc4s3)CC2)n2ncnc2n1 | -10.3%
Cc1sc2ncnc(N3CCN(S(=O)(=O)c4ccc(Br)cc4)CC3)c2c1C | -1.58%
CCCCS(=O)(=O)N1CCN(C(=O)C(=O)c2cccc(C(F)(F)F)c2)CC1 | -8.5%
O=C(COC(=O)c1cccc(S(=O)(=O)N2CCOCC2)c1)NCc1ccccc1 | 5.14%
COc1ccccc1CN(C)C(=O)CN1CCN(C(=O)c2cccs2)CC1 | 4.78%
Clc1ccc(-c2noc(CSc3nnc(-c4ccncc4)n3-c3ccccc3)n2)cc1 | 18.5%
Cc1ccc(-n2nnnc2SCn2nnc3ccccc3c2=O)c(C)c1 | 6.64%
COC(=O)c1ccc(NC(=O)c2ccc(CN3CCOCC3)cc2)cc1 | -10.9%
N#Cc1ccc(CN2CCN(C(=O)CNC(=O)Cc3cccc4ccccc34)CC2)cc1 | 18.8%
CCN1C(=O)[C@H]2[C@@H](c3ccc(C(F)(F)F)cc3)N[C@]3(CCCN(Cc4ccccc4)C3=O)[C@H]2C1=O | 40.7%
Nc1ccc(S(=O)(=O)c2ccc(N3CCOCC3)c(N)c2)cc1 | 24.3%
CC(=O)OC1c2ccccc2C(=O)N1c1ccccc1C (configuration not stated) | 9.79%
COC(=O)C[C@H]1C=C[C@H](NC(=O)c2ccccn2)[C@@H](CO)O1 | -2.51%
Cc1ccc(-n2nnnc2-c2cnn(-c3ccc(F)cc3)c2C(F)(F)F)cc1 | 12.4%
c1csc(CNc2ncnc3sccc23)c1 | 0.664%
CC1Cc2cc(-c3csc(NC(=O)Cc4cccs4)n3)ccc2N1S(C)(=O)=O (configuration not stated) | -15.7%
COc1ccc(/C(C)=N/NC(=O)c2cccc(S(=O)(=O)N3CCCC3)c2)c(O)c1 | 27.9% [at 8 µM]
c1ccc2c(c1)CCN(c1ncnc3c1[nH]c1ccccc13)C2 | 30.8%
